# In PubChem BioAssay AID1979 (Broad Institute, 2009):
# The campaign covered roughly 300,000 compounds. About 1,700 (0.57%) were called active. Inconclusive results (about 2%) are left out. This is one part of a sample in which actives are shown more often than they occur. Values without a mark were called inactive.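 The calls were made as follows: active = growth inhibition above about 58% in most replicates (limit read from the data, passing the limit was not always enough); inconclusive = exactly half the replicates above a set limit; inactive = most replicates below a set limit.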
# Experiment: C. albicans growth inhibition with fluconazole, primary screen, CaCi-2 strain, Alamar Blue fluorescence (AID 1979);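 also: all wells also contain fluconazole at 8 µg/ml as a sub-toxic cotreatment; 0% = median of DMSO wells and 100% = median of geldanamycin control wells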
# Details: C. albicans CaCi-2 (fluconazole-resistant clinical isolate) + fluconazole, 48 h, active compounds read high, concentration not given here
row,SMILES,growth inhibition
1,O=C(Cc1ccccc1)N1CCN(C2CCCCCC2)CC1,-12%
2,C/C(=N/O)c1ccc2ccc3ccccc3c2c1,-4.17%
3,Cc1cccc(-n2c(O)c(/C=N/N3CCOCC3)c(=O)[nH]c2=S)c1,12.2%
4,COc1ccccc1C1=NCc2nnc(CSC)n2-c2ccc(Cl)cc21,2.88%
5,CNCC(O)c1cc(F)c(OCc2ccccc2)c(OCc2ccccc2)c1F (stereo not given),-32.5%
6,Cc1cccc(-n2c(O)c(C=Nc3ccccc3N)c(=O)[nH]c2=O)c1,103% (active)
7,Cc1cccc(-n2c(O)c(C=NC34CN5CN(CN(C5)C3)C4)c(=O)[nH]c2=O)c1,-4%
8,CC1=CC(=Cc2sc3ccccc3[n+]2C)C=C(C)O1,103% (active)
9,COc1ccccc1NC(=O)N1C[C@@H]2C[C@@H](C1)c1cccc(=O)n1C2,7.25%
10,Cc1nn(-c2ccccc2)c(C)c1NC(=O)COC(=O)Cc1ccccc1,-2.49%
11,Cc1cc2ccccn2c1C(C[N+](=O)[O-])c1c(F)cccc1Cl (stereo not given),88.5% (active)
12,COc1ccc(S(=O)(=O)NCc2ccc(C(=O)N3CCC4(CC3)OCCO4)cc2)cc1,-9.32%
13,CC(C)(C)c1ccc(OC(=O)N2CCCCC2)cc1,11.1%
14,C=CCN1C(=O)NC(=O)/C(=C/c2ccc(OCC(=O)Nc3ccc(C)cc3)cc2)C1=O,-16.2%
15,CC1=C(C(=O)Nc2ccccc2)SCCO1,0.0228%
